Compounds with a hit are over-represented: about 7.4% of the library has one in this group of screens.
FLuc counter – qHTS profiling assay for firefly luciferase inhibitor/activator using purifed enzyme and Km concentrations of substrates (counterscreen for miR-21 project) | Luciferin 4-monooxygenase (Photinus pyralis), P08659 | AID 588342, 2011 | purified FLuc, Km substrates, luminescence inhibition | Potency, µM (series often up to 57.5 µM), for inactives: at the highest dose activity change, negative = inhibition, usual class: inhibitors | actives 6.9% (n = 360,000);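 also: plate controls were vehicle for no effect and reference inhibitor for full effect; nearly all actives have a fitted effect of over 55% in size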
Target sequence (P08659 whole entry, looked up): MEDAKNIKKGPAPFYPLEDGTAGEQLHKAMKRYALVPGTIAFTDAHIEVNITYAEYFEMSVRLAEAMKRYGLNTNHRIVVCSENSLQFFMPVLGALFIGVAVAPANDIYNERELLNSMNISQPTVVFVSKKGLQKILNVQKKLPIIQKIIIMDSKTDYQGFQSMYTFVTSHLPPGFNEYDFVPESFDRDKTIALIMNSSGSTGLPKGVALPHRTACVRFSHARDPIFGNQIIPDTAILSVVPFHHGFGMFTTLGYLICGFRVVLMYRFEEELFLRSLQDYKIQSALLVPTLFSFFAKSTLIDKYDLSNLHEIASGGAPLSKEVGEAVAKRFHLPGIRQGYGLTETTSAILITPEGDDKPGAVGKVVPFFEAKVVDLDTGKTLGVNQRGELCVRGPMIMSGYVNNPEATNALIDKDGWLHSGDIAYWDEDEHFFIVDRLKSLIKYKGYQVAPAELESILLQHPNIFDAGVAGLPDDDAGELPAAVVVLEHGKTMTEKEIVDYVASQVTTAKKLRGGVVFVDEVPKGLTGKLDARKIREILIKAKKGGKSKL
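Biochemical qHTS of compounds, final roughly 60 µM downward over six points, against 10 nM purified firefly luciferase using Km concentrations of substrates (10 uM D-luciferin, 10 uM ATP) in Tris acetate pH 7.5 buffer; luminescence output.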
SMN2 splice enh – qHTS Assay for Enhancers of SMN2 Splice Variant Expression; HEK293 SMN2-luciferase splicing reporter, luminescence, 30-36 h; Potency, µM (titrated, usually from 46.1 µM), for the others: top-dose activity change, positive = activation, hits mostly activators; actives 2.8% (n = 210,000); also: % of control where 0% means no effect; nearly all actives have a fitted effect of over 55% in size
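HEK293 cells carry an SMN2 minigene-luciferase reporter in which exon 7 inclusion puts luciferase in frame. Cells were seeded at 2000 cells/well, attached for 10-12 hours, then exposed to compounds for 30-36 hours at 37C before ONE-Glo luminescence.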
NPC1 promoter act – qHTS Assay for NPC1 Promoter Activators. Huh7 NPC1 promoter luciferase reporter, 24 h. Potency, µM (top dose mostly 9.22 µM), without a hit: at the top dose activation, most hits filed as activators. actives 2.4% (n = 320,000). AID 485313, 2010; also: % of control where 0% means no effect; nearly all actives have a fitted effect of over 60% in size
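Huh7 cells stably carrying NPC1 promoter–luciferase, plated in Opti-MEM with 10% FBS for 2 h, were exposed to compound in DMSO for 24 h at 37 °C; luciferase reagent was added for 10 min and luminescence read.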
ELG1 genotox – qHTS screen for small molecules that induce genotoxicity in human embryonic kidney (HEK293T) cells expressing luciferase-tagged ELG1; Potency, µM (top dose mostly 46 µM), inactives show top-dose activity change, positive = activation, most hits filed as activators; HEK293T ELG1-luciferase reporter, luminescence, 16 h; AID 504466, 2011; actives 1.3% (n = 330,000); also: % of control where 0% means no effect; nearly all actives have a fitted effect of over 60% in size
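Genotoxicity was scored as increased ELG1-luciferase reporter signal, measured by ONE-Glo luminescence (30 min, room temperature). Compound or vehicle exposure of the HEK293T reporter cells lasted 16 hr at 37°C.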
Rab9 promoter act – qHTS Assay for Rab9 Promoter Activators; Huh7 Rab9 promoter-luciferase reporter, luminescence, 24 h; Potency, µM (doses to about 9.22 µM), inactives show at the top dose activation, negative = inhibition, usual class: activators; actives 2.8% (n = 320,000); also: % of control where 0% means no effect; nearly all actives have a fitted effect of over 60% in size
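Promoter activation is measured as luciferase luminescence in Huh7 cells stably transfected with a Rab9 promoter–luciferase construct, following 24 h compound exposure at 37 °C and 10 min reagent incubation at ambient temperature.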
* hit, by the source's call; ? = inconclusive; / = not tested or not shown. Calls follow the shape of the dose curve; as a rule, active = well fitted curve in the direction sought with a large enough effect; inconclusive = small, poorly fitted or top-dose-only effect, or another doubt; inactive = no such curve, though single readings can be large; an effect the other way counts as inactive or inconclusive. Potency is read from the fitted curve at half-maximal effect.

SMILES	FLuc counter	SMN2 splice enh	NPC1 promoter act	ELG1 genotox	Rab9 promoter act
COc1cc(NC(=O)c2ccc3snnc3c2)cc(OC)c1	?	/	?	13%	11%
O=C(N/N=C/c1ccncc1)c1ccccc1	?	24%	3%	6%	-3%
Clc1ccsc1-c1ccc2ccccc2n1	11µM*	?	?	?	?
Cc1c(CCC(=O)O)c(=O)oc2cc(OCc3ccccc3F)ccc12	27µM*	/	10%	4%	1%
CCN(CC)CCNC(=O)C1CCN(c2nn3cc(-c4ccc(F)cc4)nc3s2)CC1	21µM*	/	/	/	/
CCc1ccc(CCC(=O)Nc2ccccc2C(=O)O)o1	19µM*	?	?	?	?
Cc1nc2ccc(NC(=O)Cc3c(F)cccc3Cl)cc2s1	4.8µM*	/	2.8µM*	?	2.5µM*
COc1ccc(/C=C(\C#N)c2nc(-c3cc4ccccc4oc3=O)cs2)cc1OC	-1%	-7%	/	/	/
Cc1cc(C)c(C(=O)OCC(=O)Nc2cccc(S(=O)(=O)N3CCCCC3)c2)c(C)c1	-2%	/	6%	24%	2%
COc1ccc(OCC(O)CNS(=O)(=O)c2ccc(NC(C)=O)cc2)cc1 (stereo unspecified)	0%	/	-2%	-3%	4%
C=C(C)COc1ccc2c(C)c(CC(=O)OC)c(=O)oc2c1C	9.5µM*	-36%	?	9.2µM*	?
Cc1cc(NC(=O)C2CC2)n(-c2nc3ccccc3s2)n1	15µM*	0%	-1%	7%	18%
CCOC(=O)c1ccccc1NC(=O)NCc1cccn1Cc1ccc(F)cc1	0%	-3%	/	/	/
O=C(Nc1cccc(O)c1)c1cc(-c2cccs2)on1	0.85µM*	/	-1%	12µM*	-2%
COc1cc(C(=O)NCC(c2cccs2)S(=O)(=O)c2cccs2)cc(OC)c1OC (stereo unspecified)	1%	/	/	/	/
O=C(Nc1ccc2nc(-c3ccco3)c(-c3ccco3)nc2c1)N1CCCCCC1	21µM*	-2%	15%	-22%	9%
N#CCc1nc(CSc2nc3ccccc3o2)cs1	24µM*	4%	?	?	?
O=C(O)c1csc(Cc2ccccc2)n1	-14%	-11%	-4%	-1%	-5%
Cc1ccc(CSc2nnc(SCC(=O)N/N=C/c3c(C)nn(-c4ccccc4)c3C)s2)cc1	4.3µM*	9%	?	-13%	?
O=C(O)c1cc(N/N=C/c2ccc(-c3ccc(F)cc3)o2)ccc1Cl	9.5µM*	/	?	?	?
CC1CCC(NC(=O)CNC(=O)c2cccs2)CC1 (stereo unspecified)	?	/	?	?	4µM*
Cc1cccc(Nc2nc(N)nc(CCl)n2)c1	?	/	-39%	-7%	-50%
O=C(N/N=C/c1ccc2c(c1)OCO2)c1ccc(Cl)cc1Cl	?	/	2%	2%	3%
O=C(Nc1nccs1)c1ccc(-c2ccccc2[N+](=O)[O-])o1	4.3µM*	/	2.8µM*	?	2µM*
Cc1ccccc1OCC(=O)OCC(=O)Nc1ncc(Cl)c(C)c1Cl	/	/	-1%	4%	-3%
SMILES	FLuc counter	SMN2 splice enh	NPC1 promoter act	ELG1 genotox	Rab9 promoter act
Cc1ccccc1CNC(=O)Cc1ccccc1[N+](=O)[O-]	17µM*	14µM*	?	?	4µM*
CCOC(=O)C1CCCCN1C(=O)c1oc2c(Cl)cc(C)cc2c1C (stereo unspecified)	12µM*	/	2%	-1%	4%
Oc1c(N=Nc2ccccc2)sc2ccccc12	0.38µM*	/	?	2.3µM*	3.2µM*
Cc1ccc(-n2nc(C)c3c(C(F)(F)F)cc(-c4cccnc4)nc32)cc1C	0%	7%	/	/	/
COc1cccc(-c2cc(C(=O)N3CCc4ccccc4C3)no2)c1	?	11%	-2%	?	-3%
O=Cc1cn(-c2ccccc2)nc1-c1ccc(F)cc1	12µM*	/	22%	-6%	5%
COc1ccc(NC(=O)C(=O)NCc2ccco2)c(OC)c1	-2%	0%	/	/	/
O=C(N/N=C(\c1ccccc1)c1cccnc1)c1cccc(F)c1	-5%	/	-13%	16µM*	-37%
COc1ccc(Br)c(C(=O)Nc2nc3ccccc3[nH]2)c1	-12%	/	?	24%	?
CCOc1ccc(CN2C(=O)c3ccccc3Sc3ccc(C(=O)NC4CCC(C)CC4)cc32)cc1 (stereo unspecified)	-13%	3%	/	/	/
COc1ccccc1NC(=O)Cn1c(=O)n(Cc2ccccc2)c(=O)c2sc3ccccc3c21	0%	3%	/	/	/
CCn1nnc2cc(C(=O)NCCc3ccccc3F)ccc21	1.1µM*	/	0.32µM*	?	0.4µM*
O=C1Nc2ccccc2/C1=N/N=C/c1cccc(O)c1	?	/	14%	3%	1%
O=C(O)c1ccccc1C(=O)Nc1ccc(-n2ccc(C(F)(F)F)n2)cc1	?	/	-8%	0%	-6%
Cc1ccc(CNC(=O)C2COc3ccccc3C2)cc1 (stereo unspecified)	2%	/	/	/	/
Clc1ccc(-c2nc3cnccn3c2Nc2ccc3c(c2)OCO3)cc1	?	1%	-6%	-5%	1%
COc1ccc(-c2cc(C(=O)N3CCc4ccccc4C3)no2)cc1	17µM*	2%	1%	24%	-4%
O=C(Nc1ccccc1)C1=C[C@@H](C2CC2)C[C@@H](OCCCCO)O1	17µM*	/	0%	?	1%
CCCCC[C@H](O)/C=C/C=C/C=C/[C@@H](O)C/C=C\CCCC(=O)O	/	-9%	/	/	/
COc1ccc(-n2ncc3c(NCC4CCCO4)ncnc32)cc1 (stereo unspecified)	11µM*	11µM*	0.56µM*	12%	0.89µM*
O=[N+]([O-])c1cccc(S(=O)(=O)Nc2cccc(-c3ccc(N4CCCC4)nn3)c2)c1	9.5µM*	/	-2%	?	12%
O=C(c1cc(-c2ccc(Cl)cc2Cl)on1)N1CCCCCC1	1.2µM*	/	0.71µM*	4.6µM*	0.71µM*
COc1ccc(-c2noc(-c3ccccc3Cl)n2)cc1OC	2.7µM*	5.6µM*	3.2µM*	?	2.5µM*
CCc1nnc(NC(=O)/C=C/c2ccco2)s1	?	13µM*	?	?	1.8µM*
COC(=O)c1ccc(NC(=O)C(=O)NCCc2csc3nc(-c4ccccc4F)nn23)cc1	-2%	/	/	/	/

Compound activity as filed in PubChem.
